The source of these data is ChEMBL document CHEMBL1961873, “Compounds: GSK PKIS; Assays: Nanosyn kinase panel” (2012).

For experiment [1], the target named is T1, 3-phosphoinositide-dependent protein kinase 1 (Homo sapiens) (UniProt O15530).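 Note: values are mean inhibition of PDK1.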
T1 sequence (whole entry): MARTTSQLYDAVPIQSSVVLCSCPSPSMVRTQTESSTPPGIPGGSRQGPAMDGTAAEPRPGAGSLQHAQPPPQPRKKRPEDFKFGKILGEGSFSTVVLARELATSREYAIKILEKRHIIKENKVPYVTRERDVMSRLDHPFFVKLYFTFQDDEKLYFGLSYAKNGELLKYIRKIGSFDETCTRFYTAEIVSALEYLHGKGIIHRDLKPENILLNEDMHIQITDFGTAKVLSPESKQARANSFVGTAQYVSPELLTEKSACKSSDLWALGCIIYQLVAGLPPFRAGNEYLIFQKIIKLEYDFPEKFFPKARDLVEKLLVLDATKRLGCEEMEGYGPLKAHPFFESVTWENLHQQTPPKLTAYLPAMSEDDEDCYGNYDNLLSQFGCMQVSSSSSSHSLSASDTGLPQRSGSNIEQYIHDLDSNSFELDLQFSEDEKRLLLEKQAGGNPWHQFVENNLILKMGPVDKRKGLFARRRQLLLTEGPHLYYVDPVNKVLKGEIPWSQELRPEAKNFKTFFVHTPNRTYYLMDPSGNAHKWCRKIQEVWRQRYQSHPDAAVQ
The note with it: at 0.1 µM.

Experiment [2] deals with cAMP-dependent protein kinase catalytic subunit alpha (Homo sapiens) (UniProt P17612). The conditions noted are these: at 0.1 µM.
The target is the same in experiment [3]. The note with it: at 1 µM.
For experiment [4], the target named is Protein kinase C alpha type (Homo sapiens) (UniProt P17252). The conditions noted are these: at 0.1 µM.
For experiment [5] the target is unchanged. The note with it: at 1 µM.
In experiment [6] the target is Protein kinase C beta type (Homo sapiens) (UniProt P05771). The note with it: at 0.1 µM.
Experiment [7] has the same target. The note with it: at 1 µM.
Experiment [8] has as its target Protein kinase C eta type (Homo sapiens) (UniProt P24723). The note with it: at 0.1 µM.
Experiment [9] has the same target. The conditions noted are these: at 1 µM.
The target in experiment [10] is Protein kinase C gamma type (Homo sapiens) (UniProt P05129). The note with it: at 0.1 µM.
Experiment [11] has the same target. The note with it: at 1 µM.
Experiment [12] addresses T2, Protein kinase C iota type (Homo sapiens) (UniProt P41743).
T2 sequence (whole entry): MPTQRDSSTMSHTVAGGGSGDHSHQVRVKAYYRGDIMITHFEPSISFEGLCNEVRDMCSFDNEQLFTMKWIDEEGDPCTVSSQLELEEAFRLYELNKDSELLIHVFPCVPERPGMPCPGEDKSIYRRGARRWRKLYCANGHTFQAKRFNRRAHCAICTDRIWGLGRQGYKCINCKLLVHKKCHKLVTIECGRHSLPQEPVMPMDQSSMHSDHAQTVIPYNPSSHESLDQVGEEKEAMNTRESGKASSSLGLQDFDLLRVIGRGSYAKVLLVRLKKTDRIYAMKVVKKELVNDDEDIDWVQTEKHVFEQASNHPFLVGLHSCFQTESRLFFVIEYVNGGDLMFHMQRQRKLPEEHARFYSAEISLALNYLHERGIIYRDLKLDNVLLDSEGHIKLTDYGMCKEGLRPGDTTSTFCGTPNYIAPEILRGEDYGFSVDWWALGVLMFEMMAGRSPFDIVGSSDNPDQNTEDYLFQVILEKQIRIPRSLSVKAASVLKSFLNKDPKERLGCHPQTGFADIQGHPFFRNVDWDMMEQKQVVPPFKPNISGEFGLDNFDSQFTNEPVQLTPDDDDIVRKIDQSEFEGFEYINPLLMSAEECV
The conditions noted are these: at 0.1 µM.

In experiment [13] the target is T2, Protein kinase C iota type (Homo sapiens). The conditions noted are these: at 1 µM.
The target of experiment [14] is Protein kinase C theta type (Homo sapiens) (UniProt Q04759). The conditions noted are these: at 0.1 µM.
For experiment [15] the target is unchanged. The note with it: at 1 µM.
The target in experiment [16] is Protein kinase C beta type (Homo sapiens) (UniProt P05771). The conditions noted are these: at 0.1 µM. The source holds these as a separate data set.
Experiment [17] shares this target. The note with it: at 1 µM. This is another data set of the same source.
The target of experiment [18] is T3, Serine/threonine-protein kinase D1 (Homo sapiens) (UniProt Q15139).
T3 sequence (whole entry): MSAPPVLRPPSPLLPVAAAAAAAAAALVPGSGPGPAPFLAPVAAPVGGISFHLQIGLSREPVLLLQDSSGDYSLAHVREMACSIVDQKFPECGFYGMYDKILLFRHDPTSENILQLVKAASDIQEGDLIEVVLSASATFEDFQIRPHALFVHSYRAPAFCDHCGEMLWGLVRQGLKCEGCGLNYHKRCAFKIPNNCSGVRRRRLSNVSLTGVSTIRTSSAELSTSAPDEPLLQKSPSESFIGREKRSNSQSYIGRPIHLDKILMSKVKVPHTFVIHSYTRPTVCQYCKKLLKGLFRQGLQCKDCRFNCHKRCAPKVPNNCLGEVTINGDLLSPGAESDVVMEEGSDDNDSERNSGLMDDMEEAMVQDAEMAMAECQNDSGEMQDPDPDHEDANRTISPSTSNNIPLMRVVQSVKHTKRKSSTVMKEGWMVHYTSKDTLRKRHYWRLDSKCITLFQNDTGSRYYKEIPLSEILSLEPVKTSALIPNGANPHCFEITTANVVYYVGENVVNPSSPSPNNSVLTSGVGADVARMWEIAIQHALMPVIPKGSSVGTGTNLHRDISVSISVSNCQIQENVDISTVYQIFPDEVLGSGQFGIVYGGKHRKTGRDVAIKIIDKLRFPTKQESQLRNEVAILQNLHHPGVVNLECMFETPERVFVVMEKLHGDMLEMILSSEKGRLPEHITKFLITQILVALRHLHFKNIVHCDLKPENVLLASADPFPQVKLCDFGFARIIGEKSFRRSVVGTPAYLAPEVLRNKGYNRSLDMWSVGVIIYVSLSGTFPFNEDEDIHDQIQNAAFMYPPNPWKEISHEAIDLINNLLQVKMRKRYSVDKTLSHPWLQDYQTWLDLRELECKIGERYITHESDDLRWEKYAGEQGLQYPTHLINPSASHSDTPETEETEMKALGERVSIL
The note with it: at 0.1 µM.

In experiment [19] the target is T3, Serine/threonine-protein kinase D1 (Homo sapiens). The conditions noted are these: at 1 µM.
In experiment [20] the target is T4, Serine/threonine-protein kinase D2 (Homo sapiens) (UniProt Q9BZL6).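 Note: reported percent inhibition values are means, part of the GSK PKIS kinase panel screen.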
T4 sequence (whole entry): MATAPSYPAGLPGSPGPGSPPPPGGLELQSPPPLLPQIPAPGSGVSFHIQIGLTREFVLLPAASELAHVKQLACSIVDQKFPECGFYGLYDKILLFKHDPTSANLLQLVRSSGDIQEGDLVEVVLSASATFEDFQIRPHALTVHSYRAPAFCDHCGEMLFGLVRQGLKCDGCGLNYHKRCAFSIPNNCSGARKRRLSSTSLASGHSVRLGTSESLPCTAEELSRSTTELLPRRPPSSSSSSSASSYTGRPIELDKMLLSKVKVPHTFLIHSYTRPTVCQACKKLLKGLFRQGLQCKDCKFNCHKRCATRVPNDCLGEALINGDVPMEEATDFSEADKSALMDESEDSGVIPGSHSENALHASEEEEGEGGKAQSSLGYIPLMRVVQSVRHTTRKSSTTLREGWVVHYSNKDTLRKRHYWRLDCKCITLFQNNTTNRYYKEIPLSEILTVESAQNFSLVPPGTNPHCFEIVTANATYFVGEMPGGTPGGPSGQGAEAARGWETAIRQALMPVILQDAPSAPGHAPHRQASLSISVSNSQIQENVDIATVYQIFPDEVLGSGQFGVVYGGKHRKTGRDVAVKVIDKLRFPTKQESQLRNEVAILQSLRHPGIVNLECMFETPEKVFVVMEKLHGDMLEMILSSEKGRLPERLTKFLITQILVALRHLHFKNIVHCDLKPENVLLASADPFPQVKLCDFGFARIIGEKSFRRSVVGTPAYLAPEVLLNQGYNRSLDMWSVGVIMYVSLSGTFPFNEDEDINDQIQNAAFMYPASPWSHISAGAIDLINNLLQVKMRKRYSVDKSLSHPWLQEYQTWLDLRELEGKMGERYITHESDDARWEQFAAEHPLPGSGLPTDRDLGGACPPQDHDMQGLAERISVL
The conditions noted are these: at 0.1 µM.

Protein kinase C theta type (Homo sapiens), sequence (Q04759 whole entry, looked up): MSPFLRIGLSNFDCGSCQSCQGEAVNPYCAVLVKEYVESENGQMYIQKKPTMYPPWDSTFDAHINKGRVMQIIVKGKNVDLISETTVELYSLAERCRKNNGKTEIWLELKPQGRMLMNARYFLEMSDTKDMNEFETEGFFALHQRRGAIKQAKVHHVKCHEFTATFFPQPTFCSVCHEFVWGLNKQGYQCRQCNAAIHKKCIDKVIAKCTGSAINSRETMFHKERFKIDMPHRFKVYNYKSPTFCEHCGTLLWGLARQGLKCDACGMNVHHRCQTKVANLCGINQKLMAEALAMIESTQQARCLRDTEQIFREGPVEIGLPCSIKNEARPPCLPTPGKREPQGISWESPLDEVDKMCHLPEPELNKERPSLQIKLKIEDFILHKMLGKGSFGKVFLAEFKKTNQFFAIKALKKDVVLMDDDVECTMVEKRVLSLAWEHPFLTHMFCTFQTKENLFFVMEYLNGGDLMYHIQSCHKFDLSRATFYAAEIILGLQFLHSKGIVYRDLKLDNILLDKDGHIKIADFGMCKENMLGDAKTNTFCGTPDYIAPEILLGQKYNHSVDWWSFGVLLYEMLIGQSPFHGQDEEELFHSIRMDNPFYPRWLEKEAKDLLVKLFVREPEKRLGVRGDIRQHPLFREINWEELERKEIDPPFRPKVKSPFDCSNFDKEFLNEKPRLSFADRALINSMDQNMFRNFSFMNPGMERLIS
Protein kinase C beta type (Homo sapiens), sequence (P05771 2-671 limits assumed): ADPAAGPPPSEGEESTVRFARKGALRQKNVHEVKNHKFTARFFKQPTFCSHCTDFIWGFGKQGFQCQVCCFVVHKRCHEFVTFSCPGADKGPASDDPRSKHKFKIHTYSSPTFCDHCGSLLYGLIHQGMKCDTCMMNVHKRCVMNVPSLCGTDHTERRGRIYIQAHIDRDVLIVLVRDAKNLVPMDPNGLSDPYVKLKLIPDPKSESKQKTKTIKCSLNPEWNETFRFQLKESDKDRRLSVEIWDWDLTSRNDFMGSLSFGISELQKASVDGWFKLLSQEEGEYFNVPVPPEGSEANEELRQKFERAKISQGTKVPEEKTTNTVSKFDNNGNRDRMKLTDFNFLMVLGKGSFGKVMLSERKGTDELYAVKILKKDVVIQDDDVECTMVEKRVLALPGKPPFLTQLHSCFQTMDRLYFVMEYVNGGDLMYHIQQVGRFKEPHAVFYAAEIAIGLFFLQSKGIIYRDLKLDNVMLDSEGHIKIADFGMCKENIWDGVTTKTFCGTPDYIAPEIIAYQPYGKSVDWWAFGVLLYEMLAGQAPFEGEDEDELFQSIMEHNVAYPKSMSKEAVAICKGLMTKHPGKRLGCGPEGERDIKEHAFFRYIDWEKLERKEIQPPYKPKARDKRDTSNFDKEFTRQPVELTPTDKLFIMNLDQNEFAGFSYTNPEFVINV
Protein kinase C eta type (Homo sapiens), sequence (P24723 whole entry): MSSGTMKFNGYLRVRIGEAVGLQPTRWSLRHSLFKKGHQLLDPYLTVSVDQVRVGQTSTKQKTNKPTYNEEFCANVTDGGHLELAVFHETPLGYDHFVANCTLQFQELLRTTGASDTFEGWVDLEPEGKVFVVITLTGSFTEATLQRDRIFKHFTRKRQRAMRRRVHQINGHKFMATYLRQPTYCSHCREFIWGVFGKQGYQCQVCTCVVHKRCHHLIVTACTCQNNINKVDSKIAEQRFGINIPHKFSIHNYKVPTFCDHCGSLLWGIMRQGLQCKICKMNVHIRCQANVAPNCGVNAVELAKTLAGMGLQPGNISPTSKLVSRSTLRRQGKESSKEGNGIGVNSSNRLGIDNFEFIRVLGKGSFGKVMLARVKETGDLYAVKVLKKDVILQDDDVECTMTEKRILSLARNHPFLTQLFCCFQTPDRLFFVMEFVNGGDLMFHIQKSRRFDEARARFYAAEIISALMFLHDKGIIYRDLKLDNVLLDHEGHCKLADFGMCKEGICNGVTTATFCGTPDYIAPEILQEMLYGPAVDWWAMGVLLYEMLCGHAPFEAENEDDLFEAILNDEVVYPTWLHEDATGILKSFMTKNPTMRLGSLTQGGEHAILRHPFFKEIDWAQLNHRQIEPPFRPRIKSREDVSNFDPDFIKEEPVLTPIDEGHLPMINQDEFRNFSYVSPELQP

By inhibition is commonly meant the change of the read-out against control, counted positive when it falls. In the case of `O=C(Nc1n[nH]c2cc(-c3ccc(F)cc3)ccc12)C1CC1`, the inhibition in [1] was 1.87%; in [2] it was 1.56%; in experiment [3], 5.1%; in experiment [4], 0.82%; in experiment [5] it was 2.18%; in experiment [6] it was 2.92%. Further, the inhibition in [7] came to 6.56%; in experiment [8], 3.22%; in experiment [9], 6.59%; in experiment [10] it was 3.26%; in experiment [11] it was 5.71%; in experiment [12], 2.42%. Also, the inhibition came to 3.67% in [13]; 3% in [14]; 5.04% in experiment [15]; 2.1% in [16]; 4.04% in experiment [17]; 3.02% in experiment [18]. Moreover, the inhibition in experiment [19] was found to be 5.62%; in [20], 2.7%.
As for `COc1cc(N2CCN(C(C)C)CC2)ccc1Nc1nc(Nc2ccc(F)cc2C(N)=O)c2cc[nH]c2n1`, the inhibition in experiment [1] is -1.21%; in experiment [2], 7.85%; in [3], 7.44%; in experiment [4], 0.54%; in [5], 6.72%; in experiment [6], 1.83%. Moreover, the inhibition was 4.58% in experiment [7]; 1.05% in [8]; 3.09% in [9]; 3.65% in experiment [10]; 15.7% in experiment [11]; -0.5% in experiment [12]. For the same molecule, the inhibition came to 0.42% in [13]; 2.56% in experiment [14]; 4.69% in experiment [15]; 1.59% in experiment [16]; 5.72% in experiment [17]; 61.7% in [18]. In addition, the inhibition in experiment [19] was found to be 84.3%; in experiment [20], 59.9%.
Take `COc1cc2c(cc1Nc1nc(Nc3ccsc3C(N)=O)c3cc[nH]c3n1)N(C(=O)CN(C)C)CCC2(C)C`: the inhibition amounted to 2.56% in [1]; 2.98% in experiment [2]; 8.67% in experiment [3]; 4.21% in experiment [4]; 34.3% in experiment [5]; 2.16% in [6]. In addition, the inhibition in experiment [7] turned out to be 3.73%; in experiment [8], 6.04%; in experiment [9], 9.1%; in experiment [10], 8.05%; in experiment [11], 44%; in experiment [12] it was 2.68%. In addition, the inhibition in experiment [13] was determined as 5.01%; in experiment [14], 4.59%; in experiment [15], 16.2%; in experiment [16], 3.45%; in [17] it was 15%; in experiment [18], 11.2%. In addition, the inhibition in [19] is 58.5%; in experiment [20], 17.5%.
`O=C(O[C@H]1CN[C@H](C#Cc2cc3ncnc(Nc4ccc(Cc5ccccc5)cc4)c3s2)C1)N1CCOCC1`: the inhibition is -1.22% in experiment [1]; 4.03% in experiment [2]; 5.91% in [3]; 0.96% in [4]; 4.81% in [5]; 2.02% in [6]. Further, the inhibition was 4.66% in experiment [7]; 2.47% in experiment [8]; 4.45% in [9]; 4.28% in [10]; 3.28% in experiment [11]; 2.08% in [12]. Besides, the inhibition worked out at 2.38% in experiment [13]; 1.84% in experiment [14]; 2.2% in experiment [15]; 2.68% in experiment [16]; 4.05% in experiment [17]; 2.54% in experiment [18]. Also, the inhibition in [19] worked out at 3.43%; in experiment [20] it was 3.17%.
As to `CS(=O)(=O)CCNCc1coc(-c2ccc3ncnc(Nc4ccc(OCc5ccccc5)cc4)c3c2)c1`, the inhibition was 6.29% in experiment [1]; 1.59% in [2]; 2.39% in experiment [3]; 0.46% in [4]; 1.78% in experiment [5]; 0.47% in [6]. Further, the inhibition was -1% in experiment [7]; 4.58% in experiment [8]; 3.63% in [9]; -2.12% in [10]; 4.91% in experiment [11]; 1.33% in [12]. Further, the inhibition in [13] is 0.97%; in experiment [14], 1.31%; in [15] it was 1.25%; in experiment [16], -0.17%; in experiment [17], 1.35%; in [18], 1.97%. In addition, the inhibition in experiment [19] was 2.95%; in [20], 2.53%.
With `NS(=O)(=O)c1ccc(N/N=C2\C(=O)Nc3ccc4ncccc4c32)cc1`, the inhibition in experiment [1] was 20.8%; in experiment [2], 1.4%; in [3], 3.13%; in experiment [4] it was 0.41%; in experiment [5], 3.78%; in experiment [6], -0.44%. The inhibition in [7] is -0.03%; in experiment [8], 2.36%; in experiment [9], 3.07%; in experiment [10] it was 0.51%; in [11] it was 11.8%; in experiment [12], -0.86%. Further, the inhibition turned out to be 1.52% in experiment [13]; 2.1% in experiment [14]; 11.8% in experiment [15]; 1.28% in experiment [16]; 3.78% in experiment [17]; 12.6% in experiment [18]. For the same molecule, the inhibition in experiment [19] amounted to 62.2%; in experiment [20], 9.02%.
